High-throughput results (PubChem BioAssay)
Shown are actives, neighbours in structure and some others; about 18% of the full set was active somewhere.
IL-1B inflam inh: qHTS for Inhibitors of Inflammasome Signaling: IL-1-beta AlphaLISA Primary Screen. activity change, % at 57.5 µM. hit rate 4.7% among 360,000. THP-1 LPS/ATP IL-1B secretion, AlphaLISA, 16 h; hits give low values. AID 743279, 2014; in the data active = activity change below about -50%; inconclusive = mostly about -30% to -49%
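THP-1 cells pretreated 1 hr with compounds (up to 57.5 uM final), then stimulated with LPS (250 ng/mL final) plus ATP (1.25 mM final); secreted IL-1B measured by AlphaLISA after 16 hr, decreased signal indicating inhibition.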
DT40 TDP1 CPT: qHTS for Inhibitors of human tyrosyl-DNA phosphodiesterase 1 (TDP1): qHTS in cells in presence of CPT; Potency, µM (series often up to 46.2 µM), without a hit: top-dose activity change, negative = growth inhibition, most hits filed as inhibitors; AID 686979, 2013; hit rate 12% among 420,000; chicken DT40 Tdp1-/-;hTDP1 cells + 20 nM CPT, ATP luminescence, 48 h; note: potency is the fitted concentration of half-maximal effect; nearly all actives have a fitted effect of over 55% in size
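Chicken DT40 Tdp1-/- cells stably complemented with human TDP1 were seeded at 400 cells/well in medium containing 20 nM camptothecin, exposed to pin-transferred compounds, and grown at 37 °C for at least 48 hr. Viability was read as ATP luminescence.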
LDHA inh: qHTS assay for inhibitors of human lactate dehydrogenase; purified LDHA, NADH/diaphorase-resazurin fluorescence; hits give low values; activity change, % (values are at about 110 or 230 µM); hit rate 0.15% among 480,000; in the data active = activity change below about -30%; inconclusive = mostly about -25% to -30%;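 note: plate controls were DMSO wells for no effect and wells without enzyme for full effect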
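Resorufin fluorescence (ex540/em590), read at 0 and 20 min after diaphorase/resazurin addition, reports the NADH left after a 5 min room-temperature reaction of 2 nM human LDH5 with 0.06 mM NADH and 0.2 mM pyruvate.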
TDP1 cell noCPT: qHTS for Inhibitors of human tyrosyl-DNA phosphodiesterase 1 (TDP1): qHTS in cells in absence of CPT; hit rate 15% among 420,000; Potency, µM (doses to about 46.2 µM), inactives show at the top dose activity change, negative = growth inhibition, hits mostly inhibitors; DT40 Tdp1-/- hTDP1 cells, no CPT, ATP luminescence, 48 h; note: potency is the fitted concentration of half-maximal effect; nearly all actives have a fitted effect of over 55% in size
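Chicken DT40 Tdp1-/- cells complemented with human TDP1, screened without camptothecin (DMSO vehicle only), 400 cells/well. Compounds pin-transferred, cells incubated at 37 °C for at least 48 hr. Growth read as ATP-dependent luminescence (CellTiter-Glo, 30 min at RT).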
VP16 counter: VP16 counterscreen qHTS for inhibitors of ROR gamma transcriptional activity; Drosophila S2 Gal4-VP16 UAS-luciferase, luminescence, 20 h; Potency, µM (doses to about 53.6 µM), for inactives: at the top dose activity, negative = inhibition, usual class: inhibitors; AID 2546, 2010; hit rate 3.5% among 310,000;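 note: Gal4-VP16 expression switched on by copper sulfate through the metallothionein promoter; potency is the fitted concentration of half-maximal effect; nearly all actives have a fitted effect of over 50% in size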
RORg inh: qHTS for inhibitors of ROR gamma transcriptional activity. Nuclear receptor ROR-gamma (Mus musculus), P51450. Drosophila S2 Gal4-RORgamma UAS-luciferase reporter, 20 h. Potency, µM (titrated, usually from 53.6 µM), for inactives: top-dose activity change, negative = inhibition, hits mostly inhibitors. hit rate 5.4% among 310,000; note: potency is the fitted concentration of half-maximal effect; nearly all actives have a fitted effect of over 60% in size
Target sequence (P51450 whole entry, looked up, the tested form may be a part): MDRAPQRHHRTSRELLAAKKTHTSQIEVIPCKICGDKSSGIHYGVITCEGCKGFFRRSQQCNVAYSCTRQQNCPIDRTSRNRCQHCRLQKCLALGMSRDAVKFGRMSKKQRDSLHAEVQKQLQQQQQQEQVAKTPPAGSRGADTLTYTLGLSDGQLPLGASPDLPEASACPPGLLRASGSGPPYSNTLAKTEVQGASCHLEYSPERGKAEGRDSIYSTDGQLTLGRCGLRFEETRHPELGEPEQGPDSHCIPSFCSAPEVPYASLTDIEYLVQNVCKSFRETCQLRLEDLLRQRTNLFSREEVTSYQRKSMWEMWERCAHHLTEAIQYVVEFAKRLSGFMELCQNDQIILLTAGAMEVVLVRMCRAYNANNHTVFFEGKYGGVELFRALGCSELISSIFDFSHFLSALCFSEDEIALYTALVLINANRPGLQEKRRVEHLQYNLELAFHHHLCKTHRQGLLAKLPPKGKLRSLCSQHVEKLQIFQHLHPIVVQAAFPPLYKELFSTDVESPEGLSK
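A Gal4/UAS one-hybrid system in insect cells: metallothionein-promoter Gal4–ROR gamma fusion plus Photinus luciferase reporter. Copper sulfate 700 uM final, 20 hr ambient incubation, luminescent detection after 10 min with reagent.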
The depositor's hits bear a star; ? = inconclusive; · = no result given. Unless noted, calls come from the whole dose curve; as a rule, active = well fitted curve in the direction sought with a large enough effect; inconclusive = small, poorly fitted or top-dose-only effect, or another doubt; inactive = no such curve, though single readings can be large; an effect the other way counts as inactive or inconclusive. Unless noted, % is set by controls: 0 for no effect and ±100 for the full control effect.

SMILES	IL-1B inflam inh	DT40 TDP1 CPT	LDHA inh	TDP1 cell noCPT	VP16 counter	RORg inh
CN(C)CCCNc1nc2cc(-c3ccc(F)cc3)sc2c(=O)n1C	-15	18µM*	-2	18µM*	·	·
C[C@@H]1CN([C@H](C)CO)C(=O)CCCn2cc(nn2)CO[C@H]1CN(C)S(=O)(=O)c1ccc2c(c1)OCCCO2	14	-4%	-30*	-4%	·	·
Cc1cccc2c(=O)n(CC(=O)Nc3ccc4oc(C(C)C)nc4c3)cnc12	·	·	-7	·	·	·
COCCN1CSC(=S)N(Cc2ccco2)C1	-2	21µM*	19	4.6µM*	-15%	?
Cc1cccc(NC2=NC(=S)N(CC#N)C23CCCCC3)c1	-21	-3%	3	-17%	?	11µM*
CNS(=O)(=O)Cc1ccccc1CNC(=O)c1cc(Br)ccc1Cl	·	·	2	·	·	·
COc1ccccc1N1CCN(C(=O)CCNS(=O)(=O)c2ccc(Br)s2)CC1	-6	23µM*	-3	18µM*	-10%	16%
COc1ccc(Nc2cc(C(=O)NCCCN(C)C3CCCCC3)c3ccccc3n2)cc1	·	15µM*	-4	21µM*	·	·
COc1ccc(CNCc2cn(-c3cccc(F)c3)nc2-c2ccc(C)o2)cc1	-87*	?	3	16µM*	1%	-2%
CNC(=S)NNc1nc(-c2ccccc2)c2cc(Cl)ccc2n1	-27	-10%	-9	-22%	·	·
CCOC(=O)c1ccc(S(=O)(=O)N2CCN(CC(O)COc3cccc(C(C)=O)c3)CC2)cc1 (stereo unspecified)	-78*	-10%	-4	-6%	4%	13%
COc1ccccc1N1CCN(C(=O)C2CCCCN2S(=O)(=O)c2ccc(C)cc2)CC1 (stereo unspecified)	-4	18µM*	-4	?	-5%	-10%
O=C(NNC(=O)c1nc(Cl)ccc1Cl)c1ccc(F)cc1	-7	-26%	0	-28%	?	11µM*
C=C1CC2(CC(c3ccccc3)OC(c3ccccc3)C2)OC1=O (stereo unspecified)	-115*	1.8µM*	-3	2.6µM*	·	·
COc1ccc(CCNc2ccncn2)cc1OC	22	-25%	-1	-26%	-22%	5%
COCCCn1c(=N)c(C(=O)NC2CCCC2)cc2c(=O)n3ccccc3nc21	·	1%	1	-1%	·	·
CC(=O)Nc1ccc(NC(=O)c2c[nH]c3ccccc23)cc1	·	·	1	·	·	·
O/N=C(\c1ccc(Cl)cc1)c1ccco1	·	·	11	·	·	·
COc1ccc2c(COC(=O)c3ccc(N4CCOCC4)nc3)cc(=O)oc2c1	·	·	6	·	·	·
COc1cccc(/C=C(\C#N)c2ccc(Cl)cc2)c1OC(C)C	·	·	-8	·	·	·
O=C(Nc1cccc(C(F)(F)F)c1)C1CCCN(S(=O)(=O)c2cccc3nsnc23)C1 (stereo unspecified)	·	16µM*	-4	21µM*	·	·
O=C(NCC(c1cccnc1)N1CCN(c2ccccc2F)CC1)OCc1ccccc1 (stereo unspecified)	-18	?	0	18µM*	7%	13%
CC(C)(C)OC(=O)N1CCCC(C(=O)Nc2cccc(C(=O)N3CCCCC3)c2)C1 (stereo unspecified)	-22	-17%	9	-24%	·	·
CCN(CC)c1ccc(C(=O)NC(=S)N2CCN(Cc3ccc4c(c3)OCO4)CC2)cc1	-25	?	-15	-21%	7.1µM*	6.3µM*
COc1ccc(CNC(=O)C[C@H]2C(=O)N(CCc3ccccc3)C[C@@H]2Cc2ccccc2)cc1	?	16µM*	-3	22µM*	4%	22%
SMILES	IL-1B inflam inh	DT40 TDP1 CPT	LDHA inh	TDP1 cell noCPT	VP16 counter	RORg inh
CCOc1ccc2[nH]c(=O)c(CN(CCc3ccccc3)C(=O)N3CCCC3)cc2c1	-2	13µM*	9	?	-5%	4%
CCOC(=O)C1(CCOc2ccccc2)CCN(S(=O)(=O)N(C)C)CC1	22	-86%	-2	?	2%	5%
N#Cc1nc(-c2ccc(OCc3ccc(Cl)cc3)cc2)oc1NCc1ccco1	·	·	-2	·	·	·
C#CCn1c(/C=C/c2ccc(Cl)cc2)nc2ccccc21	·	?	-7	?	·	·
COc1cccc(NC(=O)CN(C)C(=O)c2cc(-c3ccc(F)cc3)nc3ccccc23)c1	-62*	?	-13	?	·	·
CCCCSCCCNC(=O)CS(=O)Cc1nc(-c2ccc(C)cc2)oc1C (stereo unspecified)	·	·	-3	·	·	·
CCN(c1ccccc1)S(=O)(=O)c1ccc(C(=O)NC2CCN(Cc3ccccc3)CC2)cc1	?	8.2µM*	4	7.3µM*	·	·
CCc1cc(C(=O)N2CCCC(C(=O)c3ccc(Oc4ccccc4)cc3)C2)n(C)n1 (stereo unspecified)	-61*	10µM*	-1	15µM*	-13%	?
COc1ccc(/C=C/C2=CC(C)(C)NC(=S)N2)cc1	-10	1%	-12	?	2.5µM*	1.3µM*
COc1ccc(/C=C/c2nn3c(-c4ccc5c(c4)OCO5)nnc3s2)cc1	·	·	5	·	·	·
Cc1cccc(N/N=C/c2ccc(Cl)c(Cl)c2)c1	·	·	-1	·	·	·
CC(=O)Nc1cc2c(cc1[N+](=O)[O-])-c1ccccc1C2=NO	17	?	-2	-12%	·	·
CSc1ccc(C(=O)C2CCCN(C(=O)c3nn(C)c(=O)c4ccccc34)C2)cc1 (stereo unspecified)	-18	?	-8	16µM*	4%	11%
CC(C)(C)c1cc(NC(=O)CS(=O)(=O)c2ccc(F)cc2)on1	·	·	-20	·	·	·
COCCn1cnnc1SCC(=O)c1cccc(OC)c1	·	·	5	·	·	·
COc1ccc(-n2c(CCc3ccccc3)n[nH]c2=S)cc1	24	?	-7	?	-24%	5µM*
Cc1ccc(S(=O)(=O)c2nc(-c3cccs3)oc2SCc2ccc(F)cc2)cc1	·	16µM*	-1	10µM*	·	·
